Assay outcomes (PubChem BioAssay)
KB-V1 cytotox: qHTS assay for MDR1-selective chemotherapeutics: Primary screen using the drug-selected MDR subline cells KB-V1; Potency, µM (highest dose often 46.1 µM), hits mostly cytotoxic; KB-V1 MDR cells viability, CellTiter-Glo, 72 h; actives 3.4% (n = 400,000); also: nearly all actives have a fitted effect of over 60% in size
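In this primary screen, KB-V1 cells overexpressing P-gp are incubated with library compounds (lowest to highest concentration) for 72 h at 37 degrees C before a luminescent ATP viability read.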
HepG2 tox: qHTS for Inhibitors of TGF-b: Cytotox Counterscreen; actives 0.76% (n = 410,000); HepG2 CAGA-GFP viability, ATP luminescence, 18 h; Potency, µM (top dose mostly 46.1 µM), most hits filed as cytotoxic
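HepG2 CAGA-GFP cells (1000/well, DMEM with 1% FBS) received compound, then TGF-beta at 500 pg/mL final, and were incubated 18 hours at 37 degrees C. Viability was read by CellTiter-Glo luminescence. Media-only wells were set as complete cell-killing and DMSO as no toxicity.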
KB-3-1 tox: qHTS assay for MDR1-selective chemotherapeutics: Primary screen using the parental adenocarcinoma cell KB-3-1 | KB-3-1 viability, CellTiter-Glo ATP luminescence, 72 h | Potency, µM (titrated, usually from 46.1 µM), usual class: cytotoxic | actives 1.4% (n = 400,000); also: nearly all actives have a fitted effect of over 60% in size
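Cells are dispensed, compounds pinned in, plates held at 37 °C for 72 h, then CellTiter-Glo is added and luminescence read after 10 minutes. Cell line: parental KB-3-1 in phenol-red-free DMEM, 10% FBS.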
TGFb inhibitor: qHTS for Inhibitors of TGF-b. AID 588855, 2011. HepG2 CAGA-GFP TGF-b/SMAD3 reporter, GFP fluorescence, 18 h; TGF-beta stimulated, 500 pg/mL final. Potency, µM (titrated, usually from 46.1 µM), hits mostly inhibitors. actives 1.2% (n = 410,000); also: nearly all actives have a fitted effect of over 65% in size
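GFP signal (ex488/em500-530) from TGF-beta-stimulated HEPG2 CAGA-GFP cells, 500 pg/mL final, 18 h at 37 degrees C in DMEM plus 1% FBS, normalized to unstimulated and DMSO-stimulated controls.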
HT1080-NT tox: qHTS for induction of synthetic lethality in tumor cells producing 2HG: qHTS for the HT-1080-NT fibrosarcoma cell line; HT-1080-NT fibrosarcoma viability, CellTiter-Glo ATP luminescence, 48 h; Potency, µM (series often up to 46.1 µM), most hits filed as cytotoxic; actives 1.6% (n = 360,000); AID 686970, 2013;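 also: NT is the 2HG producing partner of a matched IDH1 knockdown line; nearly all actives have a fitted effect of over 55% in size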
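Read-out is CellTiter-Glo luminescence after 10 minutes at room temperature, following 48 hours' compound treatment of HT-1080-NT cells (750 cells/well, RPMI, 5% FBS, 37 degrees C).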
HT1080 IDH1KD tx: qHTS for induction of synthetic lethality in tumor cells producing 2HG: qHTS for the HT-1080-IDH1KD cell line | HT-1080 IDH1 knockdown viability, ATP luminescence, 48 h | actives 2% (n = 360,000) | AID 686971, 2013 | Potency, µM (highest dose often 46.1 µM), most hits filed as cytotoxic
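HT-1080-IDH1KD cells (IDH1 knocked down), 750/well in RPMI with 5% FBS, treated with compound 48 h at 37 degrees C. Viability by CellTiter-Glo luminescence, normalised to DMSO and no-cell wells; concentration-response curves classed.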
Each line names hits and unclear results; the compound was inactive in the other large screens. A selection: hits, their analogues and other compounds. The true share with any hit is near 6.6%. Calls follow the shape of the dose curve; as a rule, active = well fitted curve in the direction sought with a large enough effect; inconclusive = small, poorly fitted or top-dose-only effect, or another doubt; inactive = no such curve, though single readings can be large; an effect the other way counts as inactive or inconclusive.

COc1ccccc1C1=NOC(COc2ccc3c(C)cc(=O)oc3c2)C1 (centres undefined)	KB-V1 cytotox 18.4µM, KB-3-1 tox 1.16µM, TGFb inhibitor inconclusive, HT1080-NT tox 0.92µM, HT1080 IDH1KD tx 0.731µM
O=C(CCCCC(=O)NN=Cc1ccccc1O)NN=Cc1ccccc1O	KB-3-1 tox inconclusive, HT1080-NT tox inconclusive, HT1080 IDH1KD tx 6.51µM
CCc1cnc2ccccc2c1/C=C/c1ccc(N(C)C)cc1	KB-V1 cytotox inconclusive, KB-3-1 tox inconclusive, TGFb inhibitor inconclusive (no result: HT1080-NT tox, HT1080 IDH1KD tx)
CCCCC[n+]1ccn(C2=C([O-])c3ccccc3C(=O)/C2=N\S(=O)(=O)c2ccccc2)c1	HepG2 tox 6.3µM, KB-3-1 tox inconclusive, TGFb inhibitor inconclusive, HT1080-NT tox inconclusive, HT1080 IDH1KD tx 18µM
CCOC(=O)c1c(NC(=S)N2CCCCC2)sc2c1CCN(C(=O)OCC)C2	TGFb inhibitor inconclusive, HT1080-NT tox inconclusive, HT1080 IDH1KD tx inconclusive
COc1ccc(CCNC(=O)Cn2cc(S(=O)(=O)Cc3ccccc3Cl)c3ccccc32)cc1OC	none (no result: HT1080-NT tox, HT1080 IDH1KD tx)
COC(=O)c1ccc(NC(=O)CCn2cccn2)cc1	none (no result: HT1080-NT tox, HT1080 IDH1KD tx)
COC(=O)C(NNc1ccccc1)(NC(=O)c1ccc(F)cc1)C(F)(F)F (centres undefined)	KB-V1 cytotox 23.1µM, KB-3-1 tox inconclusive, HT1080 IDH1KD tx inconclusive
S=C(N/N=C/c1ccc(Cl)c(Cl)c1)Nc1ccccc1Cl	KB-3-1 tox 21µM, HT1080-NT tox 15µM, HT1080 IDH1KD tx 8.2µM
O=C(/C=C/c1ccc(-c2ccccc2[N+](=O)[O-])o1)c1ccc(F)cc1	HepG2 tox 11µM, TGFb inhibitor inconclusive, HT1080-NT tox 16µM
O=[N+]([O-])c1ccc(O)c(/C=N/NC(=S)Nc2ccc(Cl)cc2Cl)c1	KB-3-1 tox inconclusive, TGFb inhibitor inconclusive, HT1080-NT tox inconclusive, HT1080 IDH1KD tx 23µM
O=C(NC1CC1)c1sc2ccccc2c1Cl	none
Cc1ccccc1-n1c(SCC(=O)N/N=C/c2c(C)nn(-c3ccccc3)c2C)nc2ccccc2c1=O	KB-V1 cytotox 5.8µM, TGFb inhibitor inconclusive
O=C(CSc1nnc(-c2ccccc2)n1Cc1ccco1)Nc1ccc(S(=O)(=O)N2CCCC2)cc1	HT1080 IDH1KD tx 7.08µM
Oc1ccccc1-c1cc(-c2cccc(F)c2)n[nH]1	KB-V1 cytotox inconclusive, KB-3-1 tox inconclusive
O=C(CCCCN1CCCCC1)c1ccccc1	KB-V1 cytotox inconclusive
COc1cccc(CNC(=O)CSc2ncc(S(=O)(=O)c3ccc(C)c(Cl)c3)c(=O)[nH]2)c1	none (no result: HT1080-NT tox, HT1080 IDH1KD tx)
O=C(CCCN1C(=O)C(c2ccccc2)Oc2cccnc21)Nc1ccc(Br)cc1F (centres undefined)	none (no result: HT1080-NT tox, HT1080 IDH1KD tx)
C[C@H](CO)N1C[C@H](C)[C@@H](CN(C)S(=O)(=O)c2ccc(F)cc2)Oc2c(NC(=O)Nc3ccc(C(F)(F)F)cc3)cccc2C1=O	KB-3-1 tox inconclusive, TGFb inhibitor inconclusive
CCOc1ccccc1OCCCCCc1c(C)n[nH]c1C	KB-V1 cytotox 2.9µM, KB-3-1 tox 21µM, TGFb inhibitor inconclusive, HT1080-NT tox inconclusive, HT1080 IDH1KD tx inconclusive
COc1ccc(-c2nc(CS(=O)CC(=O)NCc3ccc(F)cc3)c(C)o2)cc1OC (centres undefined)	TGFb inhibitor inconclusive (no result: HT1080-NT tox, HT1080 IDH1KD tx)
COc1ccc(OCC(O)COc2ccc(OC)cc2)cc1	none
COc1ccc(Cc2c(C3CCCCC3)nc3cc(C)c(Br)c(C)n23)c(C)c1	none (no result: HepG2 tox, TGFb inhibitor)
CCCCCCSc1ccc([C@@H]2[C@@H]3C(=O)N(C)C(=O)[C@@H]3[C@]3(C(=O)OC)CCCCN23)cc1	KB-3-1 tox inconclusive, TGFb inhibitor inconclusive, HT1080-NT tox inconclusive, HT1080 IDH1KD tx inconclusive
CCOC(=O)c1cc(OCc2csc(-c3ccccc3)n2)cc(C(=O)OCC)c1	none (no result: HT1080-NT tox, HT1080 IDH1KD tx)
COC(=O)C(NNc1ccccc1)(NC(=O)c1ccccc1F)C(F)(F)F (centres undefined)	none
C[C@@H]1CN([C@H](C)CO)C(=O)CCCn2nncc2CO[C@@H]1CN(C)C(=O)Nc1ccc2c(c1)OCO2	KB-3-1 tox inconclusive
CCN(C(=O)C1CCC(CNS(=O)(=O)c2cccc3nsnc23)CC1)c1ccc(C)c(C)c1 (centres undefined)	KB-V1 cytotox inconclusive, KB-3-1 tox inconclusive (no result: HT1080-NT tox, HT1080 IDH1KD tx)
CCn1c(SCC(=O)Nc2cccc(OC)c2)nnc1-c1ccc(Cl)cc1	KB-V1 cytotox 11.6µM, KB-3-1 tox inconclusive, TGFb inhibitor inconclusive
CC(=NCc1ccco1)c1c(O)n(C2CCCCC2)c(=O)[nH]c1=O	KB-V1 cytotox 5.8µM
COC(=O)c1c(C)[nH]c(C(=O)C(C)OC(=O)C2=NNC(=O)CC2)c1C (centres undefined)	KB-V1 cytotox 5.8µM, KB-3-1 tox inconclusive
O=C(CSc1nc2ccccc2c(=O)[nH]1)c1ccc(O)c(O)c1	KB-V1 cytotox 18.4µM, KB-3-1 tox inconclusive
O=C(NCc1ccc2c(c1)OCO2)c1ccc(CSCc2ccc(Cl)cc2)o1	KB-V1 cytotox 21µM
Cc1ccc(NC(=O)Cn2c(=O)n(CCc3ccccc3)c(=O)c3c4c(sc32)CCCC4)cc1C	none (no result: HT1080-NT tox, HT1080 IDH1KD tx)
Cc1ccc(O)c(-c2cc(-c3ccccc3C)[nH]n2)c1	KB-V1 cytotox inconclusive, HepG2 tox 11µM, KB-3-1 tox inconclusive, TGFb inhibitor inconclusive
O=C(Nc1ccc(Cl)cc1)c1cc(S(=O)(=O)N2CCCc3ccccc32)ccc1F	TGFb inhibitor inconclusive (no result: KB-V1 cytotox, KB-3-1 tox, HT1080-NT tox, HT1080 IDH1KD tx)
COc1ccc(N(CC(=O)NCc2ccccc2Cl)S(=O)(=O)c2c(C)[nH]c(=O)[nH]c2=O)cc1	none (no result: HT1080-NT tox, HT1080 IDH1KD tx)
Cc1ccc(-c2cnc(SCC(=O)N3CCCc4ccccc43)n2C)cc1	TGFb inhibitor inconclusive
CCN(CC)S(=O)(=O)c1ccc(NC(=O)c2ccc(CN3CCOCC3)cc2)cc1	KB-V1 cytotox inconclusive, KB-3-1 tox 3.26µM, TGFb inhibitor inconclusive, HT1080-NT tox inconclusive
Cc1ccc(C)c(NC(=O)C2(C)CC3c4ccccc4C2c2ccccc23)c1 (centres undefined)	none
O=S1(=O)C[C@H](N2CCN(CC3CC3)CC2)[C@@H](COCc2ccccc2)N1	none
CCOc1ccccc1N1CC(c2nc3ccccc3n2CCOc2ccccc2OC)CC1=O (centres undefined)	KB-V1 cytotox inconclusive (no result: HT1080-NT tox, HT1080 IDH1KD tx)
CCC1CCc2c(sc(NC(=O)C3c4ccccc4Oc4ccccc43)c2C(=O)OC)C1 (centres undefined)	none (no result: HT1080-NT tox, HT1080 IDH1KD tx)
Cc1cc(N2CCOCC2)nc2ccc(NC(=O)CCC(=O)N3CCCCC3)cc12	none
CN(C)CCN(C(=O)c1cc(Cl)sc1Cl)c1nc2ccc(F)cc2s1	none
